CSC inhib: cancer stem cell inhibition; cancer stem cell-like cells viability, luminescence; inhibition, % at 7.5 µM; 300,000 compounds, 1.1% hits; in the data active = inhibition above about 75%; inconclusive = no clear call, values can overlap the other calls; tested in HMLE shEcad cells
Calb FLC: C. albicans growth modulation with fluconazole | 300,000 compounds, 0.57% hits | growth inhibition, % (no concentration beside the values) | C. albicans CaCi-2 (fluconazole-resistant clinical isolate) + fluconazole, Alamar Blue growth, 48 h;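 active = growth inhibition above about 58% in most replicates, limit read from the data, passing the limit was not always enough; inconclusive = exactly half the replicates above a set limit; inactive = most replicates below a set limit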;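 also: all wells also contain fluconazole at 8 µg/ml as a sub-toxic cotreatment; 0% = median of DMSO wells and 100% = median of geldanamycin control wells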
Mdm2-MdmX inh: human Mdm2/MdmX binding inhibition; SaOS-2 split-luciferase Mdm2/MdmX complementation, luminescence; inhibition, % at 8 µM; 330,000 compounds, 3% hits; AID 485346;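 active = inhibition of at least 50% at 8 µM in the primary screen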
Target sequence (O15151 whole entry, looked up): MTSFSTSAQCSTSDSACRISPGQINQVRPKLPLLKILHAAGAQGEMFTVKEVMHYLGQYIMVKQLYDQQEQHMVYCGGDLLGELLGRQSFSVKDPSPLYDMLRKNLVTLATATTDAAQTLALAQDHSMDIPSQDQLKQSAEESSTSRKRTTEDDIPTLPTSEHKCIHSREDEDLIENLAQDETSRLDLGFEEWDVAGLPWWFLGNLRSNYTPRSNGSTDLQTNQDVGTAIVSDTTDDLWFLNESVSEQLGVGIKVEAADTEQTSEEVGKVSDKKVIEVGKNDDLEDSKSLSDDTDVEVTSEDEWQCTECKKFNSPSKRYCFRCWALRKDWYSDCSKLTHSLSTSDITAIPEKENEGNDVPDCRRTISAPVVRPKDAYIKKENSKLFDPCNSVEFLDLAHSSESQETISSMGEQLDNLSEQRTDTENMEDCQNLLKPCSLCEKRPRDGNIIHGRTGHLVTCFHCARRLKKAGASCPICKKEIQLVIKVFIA
Target sequence (Q00987 whole entry, looked up): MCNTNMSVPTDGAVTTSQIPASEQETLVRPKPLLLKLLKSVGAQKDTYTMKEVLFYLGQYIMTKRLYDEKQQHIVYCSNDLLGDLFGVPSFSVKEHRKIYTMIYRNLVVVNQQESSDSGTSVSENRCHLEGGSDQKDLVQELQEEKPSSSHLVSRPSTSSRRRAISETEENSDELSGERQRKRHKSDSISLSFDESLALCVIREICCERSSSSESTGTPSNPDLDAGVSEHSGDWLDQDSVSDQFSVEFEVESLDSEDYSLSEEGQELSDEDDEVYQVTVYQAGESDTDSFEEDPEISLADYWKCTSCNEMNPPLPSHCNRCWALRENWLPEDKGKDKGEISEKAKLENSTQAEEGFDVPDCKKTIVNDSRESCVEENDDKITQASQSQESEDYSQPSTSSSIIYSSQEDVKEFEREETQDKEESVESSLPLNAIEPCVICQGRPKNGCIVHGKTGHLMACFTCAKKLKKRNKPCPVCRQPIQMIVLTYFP
Beta apoptosis: beta cell apoptosis inhibition; protection from apoptosis, % (no concentration beside the values); AID 435005; INS-1E cytokine-induced death, ATP luminescence, 48 h; percent of positive-control rescue, neutral wells zero; 300,000 compounds, 0.8% hits;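 active = Every replicate reaches about 75%, or at least half do and their mean reaches it too, limit read from the data; inconclusive = At least half of replicates reach the limit but their mean does not; inactive = Under half of replicates reach the limit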;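 also: 0% = cytokine-treated negative control wells and 100% = positive control rescue; higher means more ATP so stronger rescue from cytokine killing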
MPTP inh: permeability transition pore inhibition; isolated mouse mitochondria, Ca2+ swelling absorbance, 30 min; inhibition, % at 10 µM; AID 602449; 360,000 compounds, 1.4% hits;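 active = inhibition of 50% or more, scaled per plate between neutral and stimulator controls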;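 also: 0% = DMSO wells given calcium and 100% = 1 mM EGTA wells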
Mdm2-MdmX conf: confirmation of human Mdm2/MdmX interaction inhibitors; shares compounds with Mdm2-MdmX inh; Mdm2-MdmX binding, luminescent assay; inhibition, % at 8 µM; 10,000 compounds, 55% hits; in the data active = inhibition above about 40%
FLuc counter: counter-screen for Mdm2/MdmX inhibitors: full-length luciferase | shares compounds with Mdm2-MdmX inh | SaOS-2 full-length luciferase counterscreen, luminescence | inhibition, % at 8 µM | 6,200 compounds, 77% hits | AID 504607;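 active = mean inhibition at 8 µM reaching about 37%, which flags the compound as non-specific, limit read from the data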;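 also: p53-null SaOS-2 cells with luciferase driven by a doxycycline-inducible promoter; compound on cells about two nights before reading with doxycycline added after day one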
* = called active by the depositor; u = inconclusive; x = no result given; ! = a repeat was not active. Only some compounds are listed: those with a hit (about 4.8% of all), similar ones and a draw of the others.

SMILES	CSC inhib	Calb FLC	Mdm2-MdmX inh	Beta apoptosis	MPTP inh	Mdm2-MdmX conf	FLuc counter
O=C(CSc1nccc(=O)[nH]1)Nc1cc(C(F)(F)F)ccc1N1CCOCC1	-6	-19	-7	-1	-1	x	x
CCOC(=O)c1c(C)[nH]c(C(=O)OCC(=O)Nc2sccc2C(N)=O)c1C	43	22	56*	48	-1	59*	66*
O=C(NC(=O)c1ccc(C(F)(F)F)cc1)Nc1ccc(-c2cnco2)cc1	2	-4	56*	8	0	8	x
CCOC(=O)c1cc(C)n(CCc2ccccc2)c1C	15	0	-38	7	0	x	x
CCN(CC)CCNC(=O)c1[nH]c2ccc(OCc3ccccc3)cc2c1C	83*	-2	61*	24	1	39	69*
CN(C)CCC1Sc2ccccc2Oc2ccccc21 (stereo not drawn)	-20	-1	-6	-15	14	x	x
CC(NC(=O)c1ccco1)C(=O)N1CCCCC1 (stereo not drawn)	-10	3	5	-4	4	x	x
CC(=O)Nc1ccc(C=NNc2nnc(NN=Cc3ccc(NC(C)=O)cc3)c3ccccc23)cc1	x	x	x	x	2	x	x
COc1ccc(-c2oc(=O)c3cc(OC)c(OC)cc3c2-c2ccc3c(c2)OCO3)cc1	9	x	25	2	0	x	x
COc1cc(NC(=O)CCCNC(=O)Cn2cnc3sc(C)c(C)c3c2=O)cc(OC)c1OC	-18	2	8	x	-3	x	x
O=C(Cc1coc2ccc3ccccc3c12)Nc1nnc(C2CC2)s1	-2	3	74*	-3	-1	83*	38*
CC(C)(C)C(=O)Nc1ccc(N=Nc2ccccc2)cc1	34	-5	71*	-17	1	73*	136*
Cc1ccccc1NS(=O)(=O)c1ccc2c3c(cccc13)C(=O)N2C	-10	13	53*	x	3	49*	100*
COc1ccccc1NC(=S)NCCC(c1ccccc1)c1ccccc1	-2	x	23	-1	30	x	x
COc1cc(/C=C2\C(=O)ON=C2c2ccc(Cl)cc2)ccc1O	87*	1	35	-36	x	x	x
CC1COc2ccccc2N1C(=O)c1ccc(Cl)cc1 (stereo not drawn)	-10	0	11	-9	1	x	x
Cc1ccccc1[C@]1(C)ON(c2ccccc2C(F)(F)F)C1=O	55	x	80*	-12	x	46*	59*
CC(C)C[C@H](NC(=O)c1nc[nH]c1C(=O)NCC(=O)OC(C)(C)C)C(=O)OCc1ccccc1	1	-10	9	-2	1	x	x
CSc1ccc(OCC(=O)Nc2ccc(N3CCOCC3)c(Cl)c2)cc1	x	-2	17	x	1	x	x
COC(=O)c1sc(N)nc1CCNC(=O)OC(C)(C)C	x	x	x	x	-1	x	x
O=C(O)Cc1ccc2c(c1)Cc1cccnc1O2	x	x	x	x	0	x	x
Fc1ccccc1/C=N/Nc1nc(-c2ccccn2)nc2ccccc12	37	-6	82*	105*	x	78*	57*
CCOC(=O)N1CCN=C1SCc1ccc(Cl)c(Cl)c1	18	4	-27	-14	0	x	x
O=C(N/N=C/c1cc([N+](=O)[O-])ccc1O)c1ccc(COc2ccc3c(c2)CCC3)o1	101*	93*	94*	105*	7	72*	51*
CCOC(=O)Cn1c(-c2ccc(OC)cc2)c(-c2ccc(OC)cc2)nnc1=O	-11	13	4	-5	0	x	x
SMILES	CSC inhib	Calb FLC	Mdm2-MdmX inh	Beta apoptosis	MPTP inh	Mdm2-MdmX conf	FLuc counter
N#CCCN(Cc1ccccc1)C(C(=O)NC1CCCCC1)c1ccnc2ccccc12 (stereo not drawn)	x	x	x	x	-1	x	x
CCCCCCSc1ccc(-c2nc3cc(C)ccn3c2NC2CCCCC2)cc1	52	x	51*	6	2	-2	x
O=C(Nc1ccc(N2CCN(c3ncccc3C(F)(F)F)CC2)nc1)c1cccs1	30	2	65*	17	29	35	x
CCN1CCN(CCCNC(=O)c2ccc3c(c2)NC(=O)/C(=C\c2cccc(C)c2)S3)CC1	121*	-6	97*	62	0	61*	63*
COc1cc2c(cc1OC)CN(C(C)C(=O)N1CCc3ccccc31)CC2 (stereo not drawn)	-1	x	52*	2	-9	34	84*
CCOCCCNC(=O)c1ccc2c(c1)N=C(CC)c1cc(Br)ccc1S2	69	-6	66*	30	8	60*	113*
O=C(Nc1ccc(Nc2ccccc2)cc1)c1cc([N+](=O)[O-])ccc1Cl	78*	9	54*	16	2	38	x
Cn1nnnc1Sc1ncnc2scc(-c3cc4ccccc4o3)c12	115*	x	100*	89*	-1	99*	51*
CSc1ccccc1OCc1cc(C(=O)NCCn2nc(C)cc2C)no1	12	7	21	x	0	x	x
O=C(N/N=C/c1ccc(Cl)c([N+](=O)[O-])c1)c1cc(-c2ccc3c4c(cccc24)CC3)n[nH]1	136*	11	100*	4	2	91*	61*
CCN(CC)S(=O)(=O)c1cc(NC(=O)CSc2nc3c(cc2C#N)C(=O)CC(C)(C)C3)ccc1C	52	3	67*	7	-8	63*	45*
CCOC(=O)CSc1nc2cc(C(=O)NCc3ccco3)ccc2c(=O)n1-c1ccc(F)cc1	0	5	71*	x	0	13	83*
N#CC1=C(N)Oc2cc(N)ccc2C1c1ccccc1F (stereo not drawn)	48	-3	56*	6	0	52*	67*
O=C1N/C(=N\N=C\c2cccs2)SC1Cc1cccc(Cl)c1Cl (stereo not drawn)	50	6	83*	4	4	62*	58*
COC(=O)c1c(NC(=O)/C=C/C(=O)O)sc(C)c1-c1ccc(C)c(C)c1	46	-5	53*	4	2	22	x
CC1c2ccccc2SC(CCCN(C)C)c2ccccc21 (stereo not drawn)	10	-9	52*	3	0	3	x
C=CCNC(=O)c1c(O)c2cccc3c2n(c1=O)CCC3	5	-2	66*	x	1	56*	53*
C=C1CCC[C@]2(C)C[C@H]3OC(=O)C(CNC(CC)CO)[C@H]3CC12 (stereo partly drawn)	17	-3	42	-35	2	x	x
CCN1CCc2c(sc(NC(=O)c3ccc(S(=O)(=O)N(C)c4ccccc4)cc3)c2C(=O)NC)C1	42	-1	59*	6	0	33	x

Screens: PubChem, several laboratories
